Compounds with a hit are over-represented: about 1.3% of the library has one in this group of screens.
CCHF vOTU inh – CCHFV vOTU protease inhibition; inhibition, % at 11.5 µM; AID 651958; Pep-AMC fluorescence; hit rate 0.55% among 370,000; in the data active = inhibition above about 30%; note: 0% = vehicle wells with enzyme and 100% = no enzyme wells
SSB-PriA inh – inhibitors of Klebsiella pneumoniae PriA binding to SSB C-terminal tail | inhibition, % at 33 µM | hit rate 0.6% among 430,000 | AlphaScreen SSBct-PriA binding, biotinylated peptide; in the data active = inhibition mostly above about 37%, no sharp cut-off; inactive = mostly below about 20%;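 note: plate controls were negative control peptide for no effect and reference peptide for full effect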
VHR inh abs – blocks human VHR1 dual specificity phosphatase. hit rate 0.52% among 290,000. inhibition, % at 13.3 µM. P51452. recombinant VHR phosphatase, pNPP absorbance; in the data active = inhibition above about 50%
Target sequence (P51452 whole entry, looked up): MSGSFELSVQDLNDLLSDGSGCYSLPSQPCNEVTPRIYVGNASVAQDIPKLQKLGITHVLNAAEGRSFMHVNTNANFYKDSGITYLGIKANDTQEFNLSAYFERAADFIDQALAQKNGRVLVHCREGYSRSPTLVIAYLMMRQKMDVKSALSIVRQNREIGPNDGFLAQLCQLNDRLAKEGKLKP
3CLpro inhibitor – SARS-CoV 3CLpro protease inhibition; P0C6X7; recombinant SARS-CoV 3CLpro, quenched FRET peptide cleavage; inhibition, % at 6 µM; hit rate 0.14% among 290,000; AID 1706; in the data active = inhibition above about 12%
TcdB GH inh – inhibitors of Clostridioides difficile toxin B glycohydrolase; P18177; TcdB glycohydrolase enzymatic assay, plate reader; inhibition, % at 9.99 µM; hit rate 0.24% among 350,000; in the data active = inhibition above about 10%
BH1578 lux ind – quorum light induction in luxS cqsA deficient V. cholerae; V. cholerae BH1578 lux reporter, luminescence, 6 h; activation, % at 18.7 µM; hit rate 0.16% among 350,000; AID 588436; in the data active = activation mostly above about 9.7%, no sharp cut-off
* = called active by the depositor; i = inactive; · = no result shown; ! = not confirmed by another sample.

SMILES	CCHF vOTU inh	SSB-PriA inh	VHR inh abs	3CLpro inhibitor	TcdB GH inh	BH1578 lux ind
CC(=O)Nc1ccc(C(=O)N2CCCc3ccccc32)cc1	1	-9	14	-1	0	i
N#Cc1cccnc1OC1CCN(C(=O)Cc2ccccc2Cl)CC1	·	-11	·	·	·	·
O=C(CSc1nc(-c2ccccc2)cs1)Nc1nccs1	7	-9	12	-2	·	0
COc1ccc(Cl)cc1S(=O)(=O)Nc1ccc2c(c1)N(C(=O)C1CCCO1)CC2 (stereo unspecified)	·	-7	·	·	·	·
CCN(CC)CC(=O)Nc1sc(C)cc1C(=O)c1ccccc1	-5	1	6	-3	2	-1
O=C(NCC1(O)Cc2ccccc2C1)C1CCOC1 (stereo unspecified)	·	2	·	·	·	·
CC(=O)N1CCN(c2ccc(S(=O)(=O)N3CCCCC3)cc2[N+](=O)[O-])CC1	-4	-15	·	·	1	i
COc1cc2nc(N(CCN(C)C)C(=O)c3ccc4ccccc4c3)sc2cc1OC	·	39*!	-7	-12	·	-1
COc1ccc(OC)c(-c2cc(C(=O)NCC#CCOc3ccc4c(c3)OCO4)n(C)n2)c1	·	53*	·	·	·	·
CN(C)CCN(C(=O)c1ccc2c(c1)CCCC2)c1nc2cc3c(cc2s1)OCCO3	11	51*	22	6	0	-1
CN(C)C(=S)NN=C(c1ccccn1)c1ccccn1	·	162*	·	·	·	·
CN(C)c1nc(N(C)C)nc(N(C#N)CN2C(=O)c3ccccc3C2=O)n1	·	·	52*	0	·	·
CCOC(=O)c1csc(NC(=O)CS(=O)(=O)c2ccc(F)cc2)n1	·	2	·	·	·	·
O=C(NCCCN1CCCC1=O)c1c(O)nc2ccccn2c1=O	-13	-2	52*	1	0	i
Cc1cc(-c2nnc(NC(=O)C3CCCCC3)o2)nn1C	·	-5	·	·	·	·
Cc1ccc(NC(=S)NC(=O)CC2CC(C)(C)OC2=O)cc1 (stereo unspecified)	-3	3	58*	0	-1	0
COC(=O)c1ccc(OC(=O)c2ccc(OC)c(OC)c2)c(OC)c1	2	-5	30	1	·	·
COc1cc(OC)cc(C(=O)Nc2ccc(Nc3ccccc3)cc2)c1	3	45*	13	0	0	-1
O=C(O)CN1C(=O)/C(=C\c2cccc(OCc3ccc(Cl)cc3)c2)SC1=S	11	7	-4	6	0	0
Cc1ccc(S(=O)(=O)NCC2CCC(C(=O)NC3CCCCC3)CC2)cc1 (stereo unspecified)	-9	-13	58*	1	1	i
CC1CC(C)CN(C(=O)COC(=O)c2ccc[nH]c2=O)C1 (stereo unspecified)	5	-8	-8	2	·	25*
Cc1ccc(-c2ccc(S(=O)(=O)Nc3ccc(F)cc3)cc2)cc1	·	-9	·	·	·	·
O=C(C1CC1)N1CCCc2cc(NS(=O)(=O)c3ccc(Cl)s3)ccc21	·	-9	·	·	·	·
CCCOc1ccc(C=NNC(=O)CN2CCCCC2)cc1OCC	·	-8	·	·	·	·
CCOC(=O)C1(C)C=C(Nc2ccc(OC)cc2)C(=O)N1c1ccc(OC)cc1 (stereo unspecified)	0	-2	15	4	·	i
SMILES	CCHF vOTU inh	SSB-PriA inh	VHR inh abs	3CLpro inhibitor	TcdB GH inh	BH1578 lux ind
Cc1ccc(Cn2nnc3c(=O)[nH]c(C4CCCN(S(=O)(=O)c5ccccc5)C4)nc32)cc1 (stereo unspecified)	-7	-6	51*	0	1	i
O=C(OCc1cc(-c2cccs2)on1)C1CC(=O)N(c2ccc(F)cc2)C1 (stereo unspecified)	·	-11	·	·	·	·
CN(C)CCCN(C(=O)c1cc(-c2cccs2)nc2ccccc12)c1nc2c(F)cccc2s1	-6	52*!	20	1	3	i
CCc1ccccc1NC(=S)N(Cc1ccc(C(=O)O)cc1)Cc1ccc(OC)c(OC)c1	8	-5	3	2	13*	0
CCCNC(=O)C[C@H]1CC[C@@H]2[C@@H](COc3ccc(NC(=O)c4ccc(Cl)cc4)cc3C(=O)N2C)O1	·	·	·	·	13*	·
Cc1cccc(-n2ccnc2SCC(=O)Nc2ccc3c(c2)OCCO3)c1C	·	49*	·	·	·	·
COc1ccc(OC)c(NC(=S)Nc2ncccc2C)c1	·	105*	·	·	·	·
O=C(CN1CC(=O)Oc2ccccc21)OCC(=O)c1ccc(Br)cc1	-1	86*	·	-4	·	i
COc1ccccc1-n1c(SCC(=O)O)nc2c(sc(=S)n2-c2ccc(Cl)c(C)c2)c1=O	5	1	18	6	13*	i
O=C(CCCn1nc(-c2cccs2)ccc1=O)N1CCN(c2ccc(F)cc2)CC1	·	4	·	·	·	·
COc1ccc(S(=O)(=O)Nc2c(C(=O)O)[nH]c3ccc(OC)cc23)c(OC)c1	-2	106*	14	-40	2	0
O=c1cnnc(NN=Cc2ccccn2)[nH]1	·	71*	·	·	·	·
Cc1ccc2c(c1)c1cccc3c1n2CCN3CCC(N)=O	·	58*	3	7	·	i
Cc1ccc(OCc2ccc(-c3nc(C#N)c(NCCCn4ccnc4)o3)o2)cc1	·	60*!	·	·	·	·
CC(=O)Nc1ccc(NC(=O)CSc2nccn2Cc2ccc(Cl)cc2)cc1	-3	1	21	-2	1	i
O=C(CCn1nc(-c2ccccc2)cc1-c1ccccc1)N/N=C\c1ccco1	·	20	·	·	·	·
CC(C)OC(=O)c1c(NC(=O)c2ccccc2Br)sc2c1CCCC2	·	-13	·	·	·	·
CC(=O)Nc1ccc(C2=NN(C)C(=NCc3ccccc3)SC2)cc1	7	5	51*	-3	1	-1
COc1ccc(-c2csc(CN3CCN(C(=O)CC4CCCCC4)CC3)n2)cc1	·	-1	·	·	·	·
CC(C)c1nc(-c2ccc(N3CCN(C(=O)c4nc5ccccc5s4)CC3)nc2)no1	·	-2	·	·	·	·
NC(N)=Nc1ccc(C=C2C=Cc3ccccc32)cc1	4	42*	·	·	3	·
O=c1[nH]c2nc(N3CCSCC3)ncc2c(=O)n1CCc1cccs1	·	-14	·	·	·	·
Cc1ccccc1COc1ccc2oc(C)c(C(=O)O)c2c1	-1	-3	25	4	12*	0
Cc1nn(C)c(C)c1S(=O)(=O)NCC1CCN(C(=O)c2cc3ccccc3o2)CC1	·	-8	·	·	·	·
c1ccc(-c2nc3cc4ccccc4cc3[nH]2)nc1	3	-6	6	4	·	i
SMILES	CCHF vOTU inh	SSB-PriA inh	VHR inh abs	3CLpro inhibitor	TcdB GH inh	BH1578 lux ind
CN(C)/C=C(\C#N)C(=O)Nc1ccccc1	-7	-10	9	0	0	-1
COCCN1C2=C(C(=O)CC(C)(C)C2)C(c2ccc(OC)c(OC)c2)C2=C1CC(C)(C)CC2=O	-9	0	15	-2	0	i
Cc1cc(NC(=O)Cn2cccc(-c3nc(C4CC4)no3)c2=O)no1	·	26*	·	·	·	·
CCS(=O)(=O)c1ccc(CC(=O)Nc2nnc(-c3ccco3)o2)cc1	·	54*	·	·	·	·
CCOc1cccc(/C=N/NC(=O)c2cccnc2)c1O	-8	·	52*	-5	-8	i
O=C(Nc1nc(-c2ccccn2)cs1)c1cc(Cl)ccn1	·	99*	·	·	·	·
CN1c2ccc(-c3ccccc3)cc2[C@@H]2[C@@H](CCN2C(=O)NC2CCCCC2)[C@H]1CO	·	·	·	·	0	·
COc1cccc(CNC(=O)CC2CCCCN2S(=O)(=O)c2ccc(F)cc2)c1 (stereo unspecified)	·	8	·	·	·	·
O=C(C1CCCCC1)N1C[C@H](n2cc(-c3ccc(F)cc3)nn2)[C@@H](O)C[C@@H]1c1ccc(Cl)cc1	4	·	·	·	1	0
S=C(NCCN1CCOCC1)Nc1ccc(Nc2ccccc2)cc1	-11	8	49	1	31*	0

High-throughput results deposited in PubChem BioAssay by several laboratories.
